Among the test systems are SR leukemia; RPMI-8226 leukemia; OVCAR-8 ovarian; OVCAR-5 ovarian; OVCAR-4 ovarian; SK-OV-3 ovarian; IGROV1 ovarian; OVCAR-3 ovarian; HS 578T breast; NCI/ADR-RES ovarian; T-47D breast; BT-549 breast; MDA-MB-435 melanoma; SW-620 colon; MCF7 breast; HCT-116 colon; HCC-2998 colon; KM12 colon; MDA-MB-468 breast.
Holding throughout (test): NCI-60 one-dose screen, 48 h (100 = growth as untreated, 0 = no growth, -100 = all killed)
Conditions in all cases: 10 µM unless noted

The panel holds about 83,000 compounds, 20% with a hit somewhere; the sample as a whole holds those more often.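 Activity criterion: percent growth below 10, measured after cells in 96-well plates were exposed to a single compound concentration for 48 hours.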 A number with no mark means an inactive call. Active and inactive are the calls of the source.

Take `COc1ccc2[nH]cc(-c3nc(N)nnc3-c3cn(C)c4ncccc34)c2c1`: the growth in the assay on SR leukemia is 33.5%; in the assay on RPMI-8226 leukemia, 58.2%; in the assay with OVCAR-8 ovarian, 64.4%; in the assay with OVCAR-5 ovarian, 77.9%; with OVCAR-4 ovarian, 78%; with SK-OV-3 ovarian, 86.3%. Also, the growth with IGROV1 ovarian was 32.9%; in the assay with OVCAR-3 ovarian, 16.2%; with HS 578T breast it was 37.2%; in the assay with NCI/ADR-RES ovarian, 99%; in the assay on T-47D breast it was 50.8%; in the assay with BT-549 breast it was 36.5%. Besides, the growth in the assay on MDA-MB-435 melanoma was -1.52% (active); with SW-620 colon, 39.4%; in the assay with MCF7 breast, 25.6%; in the assay with HCT-116 colon, 26.7%; in the assay with HCC-2998 colon, 80.2%; in the assay on KM12 colon, 16.6%. For the same compound, the growth with MDA-MB-468 breast is 27.6%.

Take `Nc1nc(-c2ccccc2)c(N=Nc2ccc(Cl)cc2[N+](=O)[O-])s1`: the growth in the assay on SR leukemia is 99.7%; in the assay with RPMI-8226 leukemia it was 94.2%; in the assay on OVCAR-8 ovarian it was 91.3%; in the assay with OVCAR-5 ovarian, 101%; in the assay with OVCAR-4 ovarian, 97.2%; in the assay on SK-OV-3 ovarian, 96.5%. For the same compound, the growth is 80.5% in the assay on IGROV1 ovarian; 108% with OVCAR-3 ovarian; 79.6% in the assay with HS 578T breast; 101% in the assay on NCI/ADR-RES ovarian; 61.2% in the assay on T-47D breast; 92.6% in the assay with BT-549 breast. For the same compound, the growth in the assay on MDA-MB-435 melanoma is 105%; in the assay with SW-620 colon it was 102%; with MCF7 breast it was 60.3%; with HCT-116 colon it was 97.1%; in the assay on HCC-2998 colon, 102%; in the assay on KM12 colon, 102%. The growth in the assay with MDA-MB-468 breast was 89.7%.

Turning to `C#CCOc1cc(N(CC)CC)ccc1C(C(=O)NC(C)(C)C)N(C(=O)C1CCc2cc(F)ccc2O1)c1ccccc1Br` (configuration not stated), the growth in the assay on SR leukemia was 47.6%; in the assay on RPMI-8226 leukemia, 37.9%; in the assay with OVCAR-8 ovarian, 63.2%; with OVCAR-5 ovarian it was 69%; in the assay on OVCAR-4 ovarian, 60.4%; in the assay on SK-OV-3 ovarian, 72.1%. The growth with IGROV1 ovarian was 90.9%; with OVCAR-3 ovarian, 81.6%; with HS 578T breast it was 84.7%; in the assay with NCI/ADR-RES ovarian, 63.3%; in the assay on T-47D breast, 55.6%; in the assay on BT-549 breast, 63.7%. In addition, the growth with MDA-MB-435 melanoma was 50.6%; with SW-620 colon, 59.2%; in the assay on MCF7 breast it was 28.7%; in the assay with HCT-116 colon, 27.5%; with HCC-2998 colon it was 93.5%; with KM12 colon, 40.4%. For the same compound, in the assay with MDA-MB-468 breast, the growth is 38.2%.

For the compound `CC(=O)OCC1OC(OC2C(COC(C)=O)OC(n3cc(COc4ccc5ccc(=O)oc5c4)nn3)C(OC(C)=O)C2OC(C)=O)C(OC(C)=O)C(OC(C)=O)C1OC(C)=O` (configuration not stated), the growth in the assay with SR leukemia is 98.1%; with RPMI-8226 leukemia, 97.3%; with OVCAR-8 ovarian, 106%; in the assay on OVCAR-5 ovarian it was 112%; in the assay on OVCAR-4 ovarian, 115%; with SK-OV-3 ovarian it was 109%. Further, the growth is 111% with IGROV1 ovarian; 113% in the assay with OVCAR-3 ovarian; 89.2% with HS 578T breast; 99.9% with NCI/ADR-RES ovarian; 103% with T-47D breast; 101% with BT-549 breast. Further, the growth was 101% in the assay on MDA-MB-435 melanoma; 106% in the assay on SW-620 colon; 90.9% in the assay on MCF7 breast; 106% in the assay with HCT-116 colon; 108% with HCC-2998 colon; 103% with KM12 colon. For the same compound, in the assay on MDA-MB-468 breast, the growth was 108%.

With `COc1ccc(C(=O)/C=C/c2ccc(OC)c(OCc3ccccc3)c2)cc1OC`, the growth in the assay with SR leukemia was 14.4%; with RPMI-8226 leukemia, 7.98% (active); in the assay on OVCAR-8 ovarian, -7.56% (active); with OVCAR-5 ovarian, 31.4%; in the assay on OVCAR-4 ovarian, 30.1%; in the assay with SK-OV-3 ovarian, 24.7%. Also, the growth in the assay with IGROV1 ovarian is 22.2%; with OVCAR-3 ovarian, 16.3%; in the assay on HS 578T breast, 18.7%; in the assay with NCI/ADR-RES ovarian, -4.74% (active); in the assay on T-47D breast, 15.7%; in the assay with BT-549 breast, -15.5% (active). Also, the growth was 22.7% in the assay with MDA-MB-435 melanoma; 9.63% (active) in the assay on SW-620 colon; 7.12% (active) in the assay on MCF7 breast; 10.7% with HCT-116 colon; 12.6% with HCC-2998 colon; 8.98% (active) with KM12 colon. Also, the growth in the assay with MDA-MB-468 breast was 1.46% (active).

Turning to `O=C(COc1ccc(NC(=O)Nc2ccc(Cl)c(Cl)c2)cc1)N=Nc1c(O)[nH]c2ccccc12`, the growth with SR leukemia is 2.4% (active); in the assay on RPMI-8226 leukemia, 2.89% (active); with OVCAR-8 ovarian, -43.2% (active); in the assay on OVCAR-5 ovarian it was -8.84% (active); in the assay on OVCAR-4 ovarian, -5.31% (active); with SK-OV-3 ovarian it was -49.9% (active). Further, the growth is -49% (active) in the assay on IGROV1 ovarian; -78.1% (active) in the assay with OVCAR-3 ovarian; -9.24% (active) in the assay on HS 578T breast; 80.8% in the assay on NCI/ADR-RES ovarian; 11.6% in the assay with T-47D breast; -38.4% (active) in the assay with BT-549 breast. Also, the growth with MDA-MB-435 melanoma is -63.8% (active); in the assay with SW-620 colon, -62% (active); with MCF7 breast, -6.27% (active); with HCT-116 colon it was -1.24% (active); in the assay on HCC-2998 colon, -49.3% (active); with KM12 colon, -38.3% (active). In addition, in the assay on MDA-MB-468 breast, the growth is -47.7% (active).

Take `COC(=O)C[C@](O)(CCCC(C)(C)O)C(=O)O[C@H]1C(OC)=C[C@@]23CCCN2CCc2cc4c(cc2[C@@H]13)OCO4`: the growth in the assay with SR leukemia was -25% (active); in the assay on RPMI-8226 leukemia it was -18.1% (active); in the assay on OVCAR-8 ovarian, -34.8% (active); with OVCAR-5 ovarian, -14.5% (active); in the assay on OVCAR-4 ovarian, -13.9% (active); with SK-OV-3 ovarian it was 2% (active). For the same compound, the growth in the assay with IGROV1 ovarian was -15.7% (active); in the assay on OVCAR-3 ovarian it was -28.5% (active); in the assay with HS 578T breast, -26% (active); with NCI/ADR-RES ovarian it was 96.3%; with T-47D breast, -7.62% (active); in the assay on BT-549 breast, -29.9% (active). In addition, the growth in the assay on MDA-MB-435 melanoma is -26.8% (active); in the assay with SW-620 colon, -22.2% (active); with MCF7 breast, -17.7% (active); with HCT-116 colon, -29.4% (active); in the assay on HCC-2998 colon it was -61.3% (active); in the assay with KM12 colon, -15.6% (active). Besides, the growth with MDA-MB-468 breast was -36.6% (active).

With `C=C1CCC2C3(C)COC(c4ccccc4F)OC3CCC2(C)C1CC(O)C1=CCOC1=O` (configuration not stated), the growth with SR leukemia is 30.9%; in the assay on RPMI-8226 leukemia it was 10.7%; with OVCAR-8 ovarian, -11.4% (active); with OVCAR-5 ovarian it was 74.9%; in the assay on OVCAR-4 ovarian, 50.3%; in the assay on SK-OV-3 ovarian it was 110%. The growth in the assay with IGROV1 ovarian is 51.4%; with OVCAR-3 ovarian, 31.1%; in the assay on HS 578T breast it was 78.3%; in the assay on NCI/ADR-RES ovarian, 5.4% (active); in the assay with T-47D breast, 42.1%; with BT-549 breast it was -18.8% (active). Besides, the growth was 27.5% with MDA-MB-435 melanoma; -6.12% (active) in the assay on SW-620 colon; 15.2% in the assay on MCF7 breast; -59.4% (active) in the assay with HCT-116 colon; 36.7% in the assay on HCC-2998 colon; 45.3% in the assay with KM12 colon. In addition, the growth in the assay on MDA-MB-468 breast was 63.9%.

These data come from PubChem BioAssay (NCI).
